NS1 inh: blocks influenza NS1 protein function; Potency, µM (series often up to 46.1 µM), for inactives: at the top dose activity, positive = more growth; hit rate 0.4% among 270,000; note: actives are rising curves; nearly all actives have a fitted effect of over 50% in size
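Read-out: OD600 growth recovery of NS1-expressing budding yeast. Cells grown overnight at 30C in -URA glucose medium, washed, resuspended and diluted 1:100 in 2% galactose assay medium, pH 6.0. Same strain lacking NS1 served as positive control.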
Pf growth 96h: P. falciparum growth inhibition at 96 hour, primary screen for plastid delayed-death inhibitors. P. falciparum luciferase reporter growth, 96 h. AID 504834. hit rate 6.9% among 320,000. Potency, µM (series often up to 28.7 µM), for inactives: at the highest dose activity change, negative = inhibition, usual class: inhibitors; active = well fitted inhibition curve with a large enough effect; inconclusive = small, poorly fitted or top-dose-only effect, or another doubt; inactive = no such curve, though single readings can be large or run the other way; note: % is set by controls: 0 for no effect and ±100 for the full control effect
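Readout is luminescence from an integrated firefly luciferase in P. falciparum. Red cells, 2% hematocrit and 0.05% parasitemia final, were cultured with compound through two parasite generations (96 hours) at 37 C, 5% CO2.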
RE007 growth inh: less growth of the S. pombe RE007 Vpr strain; S. pombe RE007 Vpr strain, BacTiter-Glo ATP luminescence, 24 h; Potency, µM (doses to about 92.2 µM), for inactives: top-dose activity change, negative = less growth, most hits filed as inhibitors; hit rate 0.21% among 360,000; active = well fitted falling curve with a large enough effect; inconclusive = small, poorly fitted or top-dose-only effect; inactive = no such curve, though single readings can be large or run the other way; note: % is set by controls: 0 for no effect and ±100 for the full control effect; nearly all actives have a fitted effect of over 50% in size
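Fission yeast RE007 carrying one integrated HIV-1 vpr copy, seeded at OD 0.01 in PMG+AL medium with 23 nL pinned compound. Grown 24 h at 30 degrees; viability read by BacTiter-Glo luminescence after 5 min.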
Pf growth 48h: P. falciparum growth inhibition at 48 hours (one generation); hit rate 5.9% among 310,000; P. falciparum luciferase growth in erythrocytes, 48 h; AID 504832; Potency, µM (series often up to 28.7 µM), for inactives: top-dose activity change, negative = inhibition, usual class: inhibitors; active = well fitted inhibition curve with a large enough effect; inconclusive = small, poorly fitted or top-dose-only effect, or another doubt; inactive = no such curve, though single readings can be large or run the other way; note: % is set by controls: 0 for no effect and ±100 for the full control effect
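Here the parasites carry a stable luciferase gene and grow inside erythrocytes in Albumax-based RPMI medium with compound for one erythrocytic cycle. Activity is scored as loss of luminescent signal.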
SARS PLP yeast: SARS-CoV PLP inhibition in yeast; S. cerevisiae expressing SARS-CoV PLpro, growth rescue; Potency, µM (doses to about 32.9 µM), for inactives: at the top dose activity, positive = growth rescue, actives largely listed as activators; hit rate 0.19% among 330,000; AID 485353; note: 0% is about no effect; nearly all actives have a fitted effect of over 55% in size
Starred values were filed as active, the others as inactive; ? = inconclusive; · = no result shown; [ ] = remark or other dose. This is a sample that favours compounds with a hit; in the whole collection about 9.5% have one here. Unless noted, calls come from the whole dose curve. Potency is the fitted concentration of half-maximal effect.

SMILES | NS1 inh | Pf growth 96h | RE007 growth inh | Pf growth 48h | SARS PLP yeast
O=C(Oc1cc(=O)n2ccccc2n1)c1ccccc1 | 8.9% | 27.6% | 2.1% | 2.8% | -2.1%
CSC1=NC(C(Cl)(Cl)Cl)N=C(c2ccc(C)cc2)N1 (stereo unspecified) | · | ? | 16.2% | 11.7µM* | -3.2%
CCOC(=O)N1CCC(Nc2c(N3CCN(c4cc(Cl)ccc4C)CC3)c(=O)c2=O)CC1 | -47.7% | 4.65µM* | -2.3% | · | 5.9%
COC(=O)C[C@@H]1C=C[C@H](NC(=O)Nc2cc(F)ccc2F)[C@@H](CO)O1 | · | · | 2.6% | · | ·
O=C(O)CCC(=O)N1N=C(c2ccc(Br)cc2)CC1c1ccc(Br)cc1 (stereo unspecified) | ? | ? | 13.6% | 0.0% | 6.9%
O=C(NC1CCCC1)C1c2ccccc2OCC(=O)N1C1CC1 (stereo unspecified) | · | · | 1.7% | · | ·
CN(c1ccc(Cl)cc1)c1cc2c(c3c1ccn3C)C1CCC2O1 (stereo unspecified) | · | · | 11.3% | · | ·
COc1ccc(N(CC(=O)NCCC2=CCCCC2)S(=O)(=O)c2ccc(C)cc2)cc1 | 5.2% | ? | · | ? | -0.5%
Cc1cccc(C(C)C)c1-n1nnnc1-c1ccccc1 | -97.2% | -7.4%[5.75 µM] | -12.4% | 10.4µM* | -12.3%
Cc1cccc(N2CSC3=C(C#N)C(c4ccc(C)o4)CC(=O)N3C2)c1 (stereo unspecified) | 1.78µM* | 10.4µM* | · | 36.2% | 4.2%
Cc1ccc(CN2CCNC(=O)C2CC(=O)N(C)CCc2ccccc2)cc1 (stereo unspecified) | -1.9% | 7.38µM* | -6.9% | ? | -0.1%
O=C(Cn1ncc2c3ccccc3n(Cc3ccc(F)cc3)c2c1=O)N1CCN(c2ncccn2)CC1 | 16.6% | 3.6% | 7.6% | 9.28µM* | -6.2%
COC(=O)c1cccnc1-n1c(=O)c2cccnc2n(Cc2ccc([N+](=O)[O-])cc2)c1=O | · | ? | 11.1% | 10.4µM* | -2.2%
COc1ccc(S(=O)(=O)/N=C2/NC(=O)/C(=C/c3ccco3)S2)cc1 | -1.5% | 32.1% | -7.9% | -7.5% | -30.9%
CCOC(=O)NN1C(=O)c2ccccc2NC1c1ccccn1 (stereo unspecified) | · | 10.4µM* | -6.8% | 8.1% | 0.9%
BrC(/C=N/Nc1nc(N2CCOCC2)nc(N2CCOCC2)n1)=C/c1ccccc1 | -16.8% | 0.0% | ? | 11.7µM* | -19.6%
N#Cc1nc(-c2ccc(OCc3ccc(Cl)cc3)cc2)oc1N1CCC(C(N)=O)CC1 | -6.1% | -0.3% | -11.8% | · | -0.1%
CC(Cc1ccccc1)NCc1ccccc1O (stereo unspecified) | · | ? | 6.9% | ? | 4.7%
CCOC(=O)C1CN(S(=O)(=O)c2ccccc2)CCN1S(=O)(=O)c1ccccc1 (stereo unspecified) | -4.8% | ? | -0.4% | · | -0.9%
CC(C)(C)NC(=O)NC(=O)COC(=O)CNS(=O)(=O)/C=C/c1ccccc1 | -2.4% | 15.2% | 4.8% | 0.0% | -1.0%
Cc1cc(CNC(=O)CC2C(=O)NCCN2Cc2ccc(-c3ccccc3)cc2)nn1C (stereo unspecified) | -2.0% | 9.28µM* | 13.4% | -12.9% | 9.4%
COc1cc(NC(=O)C2CCCN(S(=O)(=O)c3cnc[nH]3)C2)cc(OC)c1 (stereo unspecified) | ? | -12.3% | 9.4% | · | -0.9%
COc1ccc(CN(C)C(=O)c2cccc(NC(=O)CC3SC(N4CCCCC4)=NC3=O)c2)c(OC)c1 (stereo unspecified) | · | · | -9.8% | · | ·
CC(C)c1ccc(CNCCCSc2ncccn2)cc1 | 8.7% | 13.1µM* | -6.2% | 5.2% | -1.3%
COc1ccc(OC)c(NC(=O)CCN2C(=O)c3ccccc3C2=O)c1 | -1.5% | ? | 8.2% | 70.4% | 1.0%
SMILES | NS1 inh | Pf growth 96h | RE007 growth inh | Pf growth 48h | SARS PLP yeast
COc1cc(-c2n[nH]c(=S)n2/N=C/c2cccn2C)cc(OC)c1OC | 4.5% | ? | 9.0% | -25.8% | 1.3%
COCCNCc1cc(C)n(-c2cc(S(=O)(=O)N3CCOCC3)ccc2N2CCCC2)c1C | · | · | 1.0% | · | ·
C/C(=N\NC1=N[C@H]2CS(=O)(=O)C[C@H]2S1)c1ccccc1 | -1.3% | 12.2% | -0.1% | 28.5% | 2.3%
O=C(Nc1cc(C(F)(F)F)ccc1Cl)C(NCc1ccccc1)c1ccccc1 (stereo unspecified) | -3.3% | 9.28µM* | -2.8% | 10.4µM* | -39.2%
CC(=O)Nc1ccc(C=NNc2ccc([N+](=O)[O-])cc2S(=O)(=O)Nc2ccccc2C(=O)O)cc1 | · | · | 5.2% | · | -14.1%
Cc1cc(C(=O)NCC(=O)OC(C)C(=O)N2CCOCC2)ccc1[N+](=O)[O-] (stereo unspecified) | · | 7.38µM* | -0.7% | ? | 5.3%
Cc1ccc(C)c(S(=O)(=O)N2CCCC2CNC(=O)c2ccc([N+](=O)[O-])cc2)c1 (stereo unspecified) | · | ? | -12.1% | 10.4µM* | -4.4%
COc1cc(-c2c(-c3cccc(C)c3)oc3ccccc23)cc(OC)c1OC | 11.0% | 9.28µM* | -19.0% | ? | 0.7%
Cc1ccc(S(=O)(=O)NCCNc2ccc([N+](=O)[O-])cc2C(F)(F)F)cc1 | -43.4% | 4.15µM* | -10.6% | 10.4µM* | -39.0%
Cc1cccc(NC(=O)CSc2nnc(-c3ccccc3C)o2)c1 | -3.5% | -24.6% | 9.8% | 500.0% | 5.8%
COc1ccc(C(CNC(=O)CCNS(=O)(=O)c2ccc(Br)cc2)N2CCOCC2)cc1 (stereo unspecified) | · | · | 1.1% | · | ·
CCC[C@H]1C[C@H](C(=O)N[C@@H]([C@H]2O[C@@H](SC)[C@@H](O)[C@@H](O)[C@@H]2O)[C@H](C)Cl)N(C)C1 | · | 0.0338µM* | · | 0.19µM* | ·
O=C(NC1CCSc2ccccc21)c1cccc([N+](=O)[O-])c1 (stereo unspecified) | 2.8% | 2.33µM* | 3.7% | 1.47µM* | 5.6%
O=C(Nc1ccccc1NC(=O)c1ccccc1Cl)c1ccccc1Cl | -3.0% | 14.7µM* | 23.7% | ? | 2.9%
CCN1C(=O)[C@H]2[C@@H](c3ccc(-c4ccc(OC)cc4)cc3)N3CCC[C@@]3(C(=O)OC)[C@H]2C1=O | · | ? | 8.6% | 13.1µM* | 0.1%
CCOC(=O)c1oc2c(CN3CCCCC3C)c(O)ccc2c(=O)c1-c1ccc(OC)c(OC)c1 (stereo unspecified) | 7.6% | ? | -9.5% | ? | 2.0%
C[C@H]1CN=C(N(C)C)N1CC1CCC(C(C)(C)C)CC1 (stereo partly specified) | · | ? | 4.3% | 7.38µM* | -0.8%
CCCC1C(=O)Nc2ccccc2N1C(=O)c1ccc(C(C)(C)C)cc1 (stereo unspecified) | -64.7% | 9.28µM* | 7.6% | ? | -9.5%
O=C(Nc1nnc(SCC(=O)N2CCOCC2)s1)C1CC(=O)N(c2ccc(F)cc2)C1 (stereo unspecified) | 24.6% | ? | 3.8% | ? | 13.7%
